# BaF3 parental: counter-screen for JAK2V617F inhibitors: parental Ba/F3 viability inhibitors. CellTiter-Glo ATP luminescence. inhibition, % at 5.6 µM. actives 1.1% (n = 220,000). AID 1486;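 active = inhibition above a per-campaign cutoff, the mean inhibition of all tested compounds plus 3 SD, cut at about 27% in these data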
# IEC-6 tox: kills IEC-6 intestinal cells in KLF5 counter-screen | IEC-6 cytotoxicity, luminescence viability | inhibition, % at 5 µM | actives 0.78% (n = 290,000) | AID 1825
# APP transl inh: APP translation inhibition. SH-SY5Y APP 5'UTR-luciferase reporter, luminescence. inhibition, % at 2 µM. actives 0.82% (n = 190,000);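 active = inhibition above a set limit, derived from the sample mean plus 3 SD, cut at about 45% in these data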
# Ba/F3 V617F tox: reduce viability of Ba/F3 cells dependent on JAK2V617F. Ba/F3 EpoR-JAK2V617F viability, ATP luminescence. inhibition, % at 5.6 µM. actives 1.1% (n = 220,000). AID 1446;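 active = inhibition above the campaign mean plus 3 SD over all tested compounds, cut at about 24% in these data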;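 also: cytokine-independent growth of Ba/F3 cells driven by EpoR plus mutant JAK2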
# KLF5 inhibitor: suppresses KLF5 promoter-driven expression | DLD-1 KLF5 promoter-luciferase reporter, luminescence | inhibition, % at 5 µM | actives 0.23% (n = 290,000) | AID 1700;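 active = inhibition above a per-plate limit of that plate's mean compound inhibition plus 3 SD, cut at about 60% in these data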;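 also: higher means less KLF5 promoter-driven luciferase light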
# IEC-6 tox confirm: confirmation of cytotoxic compounds in rat IEC-6 intestinal epithelial cells | shares compounds with IEC-6 tox | IEC-6 rat intestinal epithelial viability, luminescence | inhibition, % at 5 µM | actives 63% (n = 1,900) | AID 1907
# Hits are given with their value; . = inactive; / = no result given; ! = repeats disagree. A selection: hits, their analogues and other compounds. The true share with any hit is near 1.8%. Rule as the data show it, unless noted: active = inhibition above about 22%; inactive = the rest.
SMILES,BaF3 parental,IEC-6 tox,APP transl inh,Ba/F3 V617F tox,KLF5 inhibitor,IEC-6 tox confirm
CCn1nc(-c2ccccc2)nc2c(=O)n(C)c(=O)nc1-2,.,99,.,.,.,60
CN(C)c1ccc(C(=O)c2ccc(N(C)C)cc2)cc1,.,33,/,.,.,50
CC(=O)O[C@@]12CO[C@@H]1C[C@H](O)[C@@]1(C)C(=O)[C@H](O)C3=C(C)[C@@H](OC(=O)[C@H](O)[C@@H](NC(=O)c4ccccc4)c4ccccc4)C[C@@](O)([C@@H](OC(=O)c4ccccc4)C12)C3(C)C (some centres not stated),/,92,/,/,.,71
COc1ccc(-c2nc3ccccc3c(=O)n2-c2ccc(OC)cc2)cc1,.,.,.,.,.,/
COC(=O)C(O)(c1ccc(N(C)C)cc1)C(F)(F)F (configuration not stated),.,.,.,.,.,/
Cc1nc2ccccc2c(=O)n1-c1ccc(Br)cc1[N+](=O)[O-],.,.,.,.,.,/
c1cncc(C2CCCCN2)c1 (configuration not stated),.,.,/,.,.,/
CNc1cc(Cl)c2nonc2c1[N+](=O)[O-],79,93,84,50,.,37
O=C(O)CN1C(=O)CN=C(c2ccccn2)c2cc(Cl)ccc21,.,.,/,.,.,/
C1CCC2S[C@H]3CCCCC3NC2C1 (some centres not stated),.,.,/,.,.,/
C#CCOc1cc(C2C3=C(COC3=O)Nc3cc4c(cc32)OCO4)ccc1OC (configuration not stated),.,78,92,.,.,57
O=C1/C(=C\c2ccccc2)C2OCC=C3CN4CCC56c7ccccc7N1C5C2C3CC46 (configuration not stated),.,.,/,.,.,/
c1cncc(C2Nc3cccc4cccc(c34)N2)c1,.,38!,/,.,.,.
COc1cc2c(cc1/C=C/[N+](=O)[O-])OCO2,.,42,.,.,.,.

# High-throughput results deposited in PubChem BioAssay by several laboratories.
